This is an account of results in PubChem BioAssay AID1822 (The Scripps Research Institute Molecular Screening Center, 2009).

The campaign covered roughly 290,000 compounds. About 3,500 (1.2%) were called active.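 Rule for the calls: active = inhibition above the campaign mean inhibition over all tested compounds plus 3 SD (cut at about 28% in these data); inactive = the rest.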 The sample as a whole holds a higher share of actives than the screen did.

The inhibition is the relative decrease from the control value, in per cent.

The assay has as its system M18 aspartyl aminopeptidase (Plasmodium falciparum 3D7). Description: PfM18AAP inhibitors, malaria aminopeptidase, primary screen, biochemical, QFRET, recombinant enzyme (AID 1822).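 Note: 0% = plate median of test compound wells and 100% = 2 mM ZnCl2.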 To be noted: H-Glu-NHMec fluorogenic cleavage, at 7.35 µM, stronger effect = higher value.
As for `CCOc1ccccc1-c1cc(C(=O)N/N=C(\C)c2cccnc2)c2ccccc2n1`, the inhibition is 1.07% (inactive).
Under `CC1(C(=O)N/N=C/c2cc3c(cc2Br)OCO3)CC1(Br)Br` (stereo not drawn) stands 7.28% (inactive).
As for `CCn1ccnc1CNC(=O)CC1C(=O)NCCN1CCCc1ccccc1` (stereo not drawn), the inhibition is 7.75% (inactive).
Consider `Cc1ccc2c(c1)N(CC(=O)N1CCOCC1)C(=O)CO2`, for which the inhibition was -1.57% (inactive).
As for `COc1cccc(COc2ccc(N(C)S(=O)(=O)c3ccccc3)cc2)c1`, the figure is 4.14% (inactive); as for `O=C(NC1CC1)c1ccc2c(c1)NC(=O)c1ccccc1S2`, -6.63% (inactive).
In the case of `Cc1ccc(S(=O)(=O)N(CC(=O)NN=C2CCN(C)CC2)c2ccc(F)cc2)cc1`, the inhibition is -4.43% (inactive).
Take `COc1cc(SC)ccc1C(=O)N(Cc1ccccc1)c1ccccc1`: the inhibition was 0.45% (inactive).
For `C=CCc1cccc(/C=N/NC(=O)COc2ccc(-n3cnnn3)cc2)c1O`, the inhibition was 11.8% (inactive).
Under `O=C(CN1CCN(c2ccccc2)CC1)Nc1ccc(F)cc1` stands -1.61% (inactive); under `COc1ccc(N2CCN(C(=O)CN3C(=O)COc4ccccc43)CC2)cc1`, -6.46% (inactive); under `Cc1cccc(NC(=O)c2sc3nc(N4CCOCC4)c4c(c3c2N)CCCC4)c1`, 41% (active).
`O=c1c2ccccc2nc(N/N=C/c2ccccc2)n1O`: the inhibition was 3.06% (inactive).
In the case of `CSCC[C@H](NC(=O)N1CCn2c1nc1ccccc12)C(=O)NC1CCCCC1`, the inhibition is 2.15% (inactive).
Turning to `CCN1/C(=C/C(=S)Nc2ccccc2)Sc2ccccc21`, the inhibition is 46.3% (active).
Under `COc1ccc(C2/C(=C(/O)c3ccc4c(c3)CC(C)O4)C(=O)C(=O)N2Cc2ccncc2)cc1` (stereo not drawn) stands 16.6% (inactive).
In the case of `CC1CCC2(CC1)NC(=O)N(Cc1nnc(-c3cccs3)o1)C2=O` (stereo not drawn), the inhibition is -3.12% (inactive).
Consider `COc1ccc(Nc2cc(Sc3ccc(OC)cc3)ncn2)cc1`, for which the inhibition was 2.95% (inactive).
Regarding `CCOC(=O)c1cccc(NC(=O)CCc2nnc3ccc(N4CCOCC4)nn23)c1`, the inhibition was -1.08% (inactive).
For `COc1ccc(C(CNC(=O)COc2ccc([N+](=O)[O-])cc2)N2CCCCC2)cc1` (stereo not drawn), the inhibition is -7.22% (inactive).
As to `O=C(O)c1ccccc1-c1ccccc1C(=O)NCCc1ccccc1`, the inhibition was 0.27% (inactive).
Turning to `ONC(=Nc1ccc(Cl)cc1)c1ccccc1Cl`, the inhibition was 18.2% (inactive).
As for `COc1ccccc1N1CCN(/N=C/c2ccc(O)cc2O)CC1`, the figure is 9.99% (inactive); as for `CCN1CCN(c2cc3nc(C)n(Cc4ccccc4)c(=O)c3cc2NC(=O)c2ccccc2F)CC1`, -2.2% (inactive).
Under `Cc1ccc(Cl)cc1-c1ccc(/C=N/n2cnnc2)o1` stands 32.8% (active); under `COc1cccc(/C=N/Nc2ncc(C(F)(F)F)cc2Cl)c1O`, 12.8% (inactive); under `CCC(O)CNc1nc(-n2nc(C)cc2C)nc2sc3c(c12)CC(C)(C)OC3` (stereo not drawn), -1.41% (inactive).
Turning to `CCOc1ccccc1NC(=O)c1cccnc1`, the inhibition was -12.7% (inactive).
With `CC(=O)Oc1ccc(N(C(C)=O)S(=O)(=O)c2ccc3ccccc3c2)cc1Br`, the inhibition was -1.42% (inactive).
In the case of `Nc1c(C(=O)c2cccs2)sc2nsc(SCCN3CCCCC3)c12`, the inhibition is 28.8% (active).
As for `Cc1ccc(-c2noc(CN3CCN(Cc4ccccc4)CC3)n2)cc1`, the figure is -2.79% (inactive); as for `CC1CCN(C(=O)C2CCN(S(=O)(=O)N3CCC4(CC3)OCCO4)CC2)CC1`, -6.53% (inactive); as for `O=C(CSc1ccc(/C=N/NC(=O)c2cccc(F)c2)o1)Nc1ccccc1`, 6.13% (inactive).
Under `CC1CC2=C(CC1/C=N/NC(N)=S)C(C)(C)CCC2` (stereo not drawn) stands 30.5% (active); under `CSc1ccc(S(=O)(=O)NCc2ccc(Cl)cc2)cc1`, 5.25% (inactive).
For `Cc1cc(NC(=O)CSc2nnc(Nc3ccccc3F)s2)no1`, the inhibition was -12.2% (inactive).
On to `Cc1ccc(S(=O)(=O)NNC(=O)Nc2cccc3ccccc23)cc1`, for which the inhibition is 10.5% (inactive).
As to `CCn1c(CNS(=O)(=O)c2ccc(Cl)cc2)n[nH]c1=S`, the inhibition is 31.8% (active).
Under `OCCN1CCN(c2nnc(-c3ccccc3)c3ccccc23)CC1` stands 4.34% (inactive).
`Cc1ccc(C)n1NC(=O)c1ccc([N+](=O)[O-])cc1`: the inhibition is 3.79% (inactive).
With `CCOC(=O)C1(CCOc2ccccc2)CCN(Cc2ccc(C#CCCO)cc2)CC1`, the inhibition was 3.95% (inactive).
As for `CCCc1nc2ccccc2c(=O)n1NC(=O)c1c(O)c2ccccc2[nH]c1=O`, the figure is -1.38% (inactive).
As for `COc1ccc(/C=N/N=C2/C(=O)Nc3ccccc32)cc1O`, the inhibition was 30.7% (active).
As for `O=c1[nH]c(NCCO)nnc1Cc1ccc(Cl)cc1`, the figure is 5.33% (inactive); as for `CCOc1ccc(C(=O)Nc2ccc(S(=O)(=O)NCC3CCCO3)cc2)cc1OCC` (stereo not drawn), -11.8% (inactive).
Under `C=CCNC(=S)NNc1ncnc2sc3c(c12)CC(C)(C)OC3` stands 30.1% (active); under `O=C(COc1ccccc1Cl)Nn1cnnc1`, 31% (active).
For `CCC(C)C(=O)Nc1ccccc1N1CCN(c2ccc(F)cc2)CC1` (stereo not drawn), the inhibition is 4% (inactive).
Take `Cc1cc(C)nc(Nc2n[nH]c(-c3ccccc3N)n2)n1`: the inhibition was -3.26% (inactive).
Turning to `COC(=O)/C=C\C(=O)Nc1cccc([N+](=O)[O-])c1`, the inhibition is -7.77% (inactive).
For the molecule `Oc1cccc(/C=N/Nc2ccc(Cl)nn2)c1O`, the inhibition was 60.9% (active).
As to `O=C(Nn1cnnc1)c1ccc([N+](=O)[O-])cc1`, the inhibition was 30.2% (active).
Turning to `CCn1cc(CCC(=O)NCc2ccc(F)cc2)c2ccccc21`, the inhibition was -10.5% (inactive).
In the case of `N#Cc1c(-c2ccccc2)nc(SCc2cccc(C(F)(F)F)c2)[nH]c1=O`, the inhibition is 0.63% (inactive).
On to `O=C(c1ccncc1)c1ccc([N+](=O)[O-])cc1`, for which the inhibition was -0.4% (inactive).
Take `CN(CCC1CCOCC1)C(=O)CC1C(=O)NCCN1Cc1cccc(F)c1` (stereo not drawn): the inhibition is 6.55% (inactive).
On to `Nn1cnnc1N/N=C/c1cc([N+](=O)[O-])c(Cl)cc1Cl`, for which the inhibition is 30% (active).
As for `Cc1cccc(C(=O)Nc2ccc(C(=O)N/N=C/c3cccc(C)n3)cc2)c1`, the inhibition is -3.2% (inactive).
As to `Oc1ccc(N=Cc2c(O)ccc3ccccc23)cc1`, the inhibition was 28.4% (active).
With `O=C(CSc1nc2ccc([N+](=O)[O-])cc2[nH]1)c1ccc(Cl)cc1`, the inhibition is 3.49% (inactive).
With `Cc1cc(C)nc(N/N=C/c2ccncc2)n1`, the inhibition was 11% (inactive).
As for `COc1ccc(-c2nonc2NC(=O)c2oc3ccc(F)cc3c2C)cc1OC`, the figure is 2.64% (inactive); as for `CNC(=S)NNC(=O)c1ccc(N(C)C)cc1`, 37.4% (active).
As for `Oc1ccc(Br)cc1C=Nc1ccc2[nH]ncc2c1`, the figure is 4.29% (inactive); as for `CC(C)CNC(=O)C(=O)Nc1ccc(N(C)C)cc1`, 5.25% (inactive).
With `O=C(NNC(=O)c1ccc(Cl)cc1Cl)c1cccs1`, the inhibition was -2.06% (inactive).
As for `NC(=O)C1CCCN(CC(=O)N2CCN(c3ccccc3)CC2)C1` (stereo not drawn), the figure is 0.08% (inactive); as for `Cc1ccc(NC2CCCN(C(=O)CCC3(C)CC3)C2)cc1C` (stereo not drawn), 12.1% (inactive); as for `Cc1ccsc1/C=N/Nc1ccc(Cl)nn1`, 38.9% (active).
Under `O=C(C1CCCO1)N1CCN(S(=O)(=O)c2ccc(Br)cc2)CC1` (stereo not drawn) stands -7.44% (inactive); under `O=C(c1cnn(-c2ccc(Cl)cc2)c1)c1ccccc1O`, -0.75% (inactive); under `CC(=O)c1ccc(N2CCN(CC(O)c3ccccc3)CC2)cc1` (stereo not drawn), -0.23% (inactive).
As to `COc1ccccc1CNS(=O)(=O)CC12CCC(CC1=O)C2(C)C` (stereo not drawn), the inhibition was 6.59% (inactive).
Consider `COc1cc(Cl)ccc1OCc1cc(C(=O)N2CC[C@@H]3CCCC[C@H]3C2)no1`, for which the inhibition is -8.61% (inactive).
For `Cc1cc(C)nc(Nc2ncn[nH]2)n1`, the inhibition was 70.4% (active).
Under `COc1ccc(C(=O)NNC(=S)NC(=O)c2ccccc2)cc1` stands 8.59% (inactive).
For `CCOC(=O)C1(Cc2cccc(OC)c2)CCCN(C(=O)CCSC)C1` (stereo not drawn), the inhibition was -2.88% (inactive).
Under `CCOc1cccc(/C=N/NC(=S)NCCN2CCOCC2)c1O` stands 37.6% (active); under `O=C(CSc1nc(Nc2ccccc2)nc(N2CCOCC2)n1)Nc1cc(Cl)ccc1O`, 3.26% (inactive).
With `Cc1ccc(Cn2c(SCC(=O)N/N=C/c3ccccc3OCC(=O)O)nc3ccccc32)cc1`, the inhibition is 5.43% (inactive).
For `O=S(=O)(c1ccc(NC(=S)NN=C(C2CC2)C2CC2)cc1)N1CCOCC1`, the inhibition is 34.2% (active).
Regarding `O=C(NNC(=O)C1CCCC1)c1ccc(F)cc1`, the inhibition was 3.26% (inactive).
In the case of `CCOC(=O)[C@H]1[C@H]2COc3cc(OC)ccc3[C@@H]2N2C(=O)N(c3ccc(Br)cc3)C(=O)[C@@]12C`, the inhibition was 8.12% (inactive).
With `Cc1ccc(Cc2cnc(NC(=O)/C(C#N)=C/c3ccc(-c4cccc([N+](=O)[O-])c4)o3)s2)cc1`, the inhibition was 1.04% (inactive).
Under `O=C(CN1C(=O)COc2ccc(Cl)cc21)Nc1ccc(N2CCOCC2)cc1` stands -12.7% (inactive); under `Cc1ccccc1Nc1nc(-c2cccnc2)cs1`, 1.18% (inactive); under `CC(C)(C)NC(=O)C(c1ccncc1)N(C(=O)CNC(=O)c1ccco1)c1ccc2c(c1)OCO2` (stereo not drawn), 35% (active).
With `COc1ccc(C(=O)NC(C)Cn2nc(C)cc2C)cc1OC1CCN(C(C)=O)CC1` (stereo not drawn), the inhibition was 2.44% (inactive).
Turning to `Cc1ccc(NNC(=O)c2c(F)cccc2Cl)cc1Cl`, the inhibition is 5.54% (inactive).
As for `Cc1ccnc(-n2sc3ccccc3c2=O)n1`, the figure is 42% (active); as for `O=C(Cn1nc([N+](=O)[O-])nc1Br)NC1CCCCC1`, 0.92% (inactive); as for `CCN(CC)c1ccc(/C=N/Nc2nc(C)cc(C)n2)c(O)c1`, 50.9% (active).
As for `CCCCNc1ccc(C(=O)Nc2cccc(C)n2)cc1[N+](=O)[O-]`, the figure is -6.29% (inactive); as for `CCOc1cc(NC(=O)c2cnccn2)c(OCC)cc1NC(=O)c1ccc(C)cc1`, 5.95% (inactive); as for `CCOc1ccc(N/C=C/C(=O)c2ccccc2)cc1`, 0.48% (inactive).
As for `COc1cccc(NC(=S)NCCCN2CCOCC2)c1`, the figure is -6.09% (inactive); as for `COc1ccc([N+](=O)[O-])cc1-c1nc2ccccc2nc1-c1ccccc1`, 0.66% (inactive).
Turning to `CCOC(=O)/C(C#N)=C/c1ccc(N2CCCCC2)cc1`, the inhibition was 0.72% (inactive).
Under `Cn1cc[n+](C)c1COc1ccc(C=O)cc1` stands -14% (inactive).
Under `Cc1ccc(-n2c(C)cc(/C=C(\C#N)C(=O)NCC3CCCO3)c2C)cc1` (stereo not drawn) stands -10.2% (inactive).
For `COc1ccccc1C(=O)N(C1=NC(C)CS1)c1ccc(Cl)cc1` (stereo not drawn), the inhibition was -8.55% (inactive).
Under `O=[N+]([O-])c1ccc(O)c(/C=N/Nc2ccccc2[N+](=O)[O-])c1` stands -13% (inactive).
In the case of `O=C(CN1C(=O)CSC1=O)N1CCCC(Nc2ccc(F)cc2)C1` (stereo not drawn), the inhibition is -12.5% (inactive).
